Rows were chosen to be rich in hits. Some 10% of all compounds tested hit in one or more screens of this group.
PTEN del growth: suppresses growth of cells with PTEN deletion; HCT116 PTEN-null viability, CellTiter-Glo, 60 h; hits give low values; viability, % at 10 µM; actives 1.2% (n = 140,000); AID 827;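 active = viability at or below a set limit, 4 SD under the median of all tested compounds, cut at about 3.7% in these data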;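 note: PTEN knockout HCT116 line with beta catenin targeted HCT116 as companion control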
ROMK mod: modulates human ROMK potassium channel activity. P48048. Tet-inducible ROMK, thallium flux fluorescence; actives lie on both sides. B-score at 10 µM. actives 2% (n = 130,000). AID 1918;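 active = signal ratio slope over the read window, or its plate-corrected B-score, at least 3 SD from the plate mean, either direction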;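 note: B-score of the F/F0 ratio slope over 7 to 12 s after thallium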
Target sequence (P48048 whole entry, looked up): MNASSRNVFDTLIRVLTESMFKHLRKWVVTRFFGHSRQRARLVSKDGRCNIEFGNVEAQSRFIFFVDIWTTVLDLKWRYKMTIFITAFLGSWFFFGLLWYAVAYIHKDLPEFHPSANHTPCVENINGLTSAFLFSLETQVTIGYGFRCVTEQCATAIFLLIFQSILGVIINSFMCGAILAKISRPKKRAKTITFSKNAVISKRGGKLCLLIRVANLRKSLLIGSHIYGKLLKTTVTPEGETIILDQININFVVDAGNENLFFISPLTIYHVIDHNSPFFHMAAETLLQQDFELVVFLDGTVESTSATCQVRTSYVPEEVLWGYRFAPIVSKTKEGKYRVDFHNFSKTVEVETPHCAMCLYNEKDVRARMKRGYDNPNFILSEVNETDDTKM
bCat KO growth: beta-catenin-lacking colon tumor cell growth suppression. HCT116 beta-catenin knockout viability, CellTiter-Glo, 60 h; hits give low values. viability, % at 10 µM. actives 1.5% (n = 140,000). AID 818;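 active = viability at or under a set limit, the compound median less 4 SD, cut at about 6% in these data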;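 note: 0% = Hyamine 1622 control at 20 µM and 100% = untreated cell control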
Insulin prom inh: TRM-6 insulin promoter activity inhibition; TRM-6 cells (human fetal islet line), insulin promoter-eGFP reporter, imaging; reporter expression induced with tamoxifen; inhibition, % at 2 µM; actives 0.9% (n = 130,000);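 active = inhibition above the mean plus 3 SD, with well images judged a real hit on visual review, cut at about 60% in these data, passing the limit was not always enough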
L major viab: inhibitors of Leishmania major promastigote growth | Leishmania major promastigotes, resazurin fluorescence viability | inhibition, % at 10 µM | actives 9% (n = 200,000) | AID 1063; in the data active = inhibition above about 50%;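 note: promastigotes grown with compound for 44 hours at 28 °C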
p97 ATPase inh: blocks human p97 ATPase activity; P55072; recombinant p97 ATPase, Kinase-Glo ATP luminescence, 3 h; inhibition, % at 8 µM; actives 0.42% (n = 220,000); AID 1481; in the data active = inhibition above about 15%;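 note: 0% = DMSO vehicle and 100% = wells lacking enzyme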
An asterisk follows results filed as active; . = no result shown.

SMILES | PTEN del growth | ROMK mod | bCat KO growth | Insulin prom inh | L major viab | p97 ATPase inh
CCOc1ccc2cc(C3CC(c4ccco4)=NN3S(C)(=O)=O)c(=O)[nH]c2c1 (stereo unspecified) | . | . | . | . | . | 8.7
Cc1cc(NCC2CCCO2)n2c(nc3ccccc32)c1C#N (stereo unspecified) | 90.4 | 0.142 | 105.9 | -10.7 | 13.0 | 4.2
O=C1CC(c2ccco2)Cc2nc(Nc3nc(-c4ccccc4)c4ccccc4n3)ncc21 (stereo unspecified) | 3.5* | . | 3.4* | -6.2 | 0.3 | 4.1
CCC(=O)N1CCc2cc(S(=O)(=O)CCC(=O)Nc3ccc(C)c(F)c3)ccc21 | 90.9 | 0.122 | 88.6 | 0.0 | 0.0 | -1.2
NC(=O)c1cccnc1Nc1cccc(F)c1 | 97.7 | . | 90.7 | 86.7* | -3.2 | 3.8
O=C(NCc1nc2ccccc2[nH]1)c1ccc(Cl)c(S(=O)(=O)N2CCCC2)c1 | 92.9 | . | 86.5 | 33.3 | -3.5 | -0.6
COCCNC(=O)C(c1ccc(C)o1)N(C(=O)Cn1nnc2ccccc21)c1ccccc1 (stereo unspecified) | . | 0.451 | . | . | 11.6 | 5.4
C[C@@H]1CN(CCCn2c3ccccc3c3ccccc32)C[C@H](C)N1 | . | . | . | . | . | 2.7
O=C(Nc1ccccc1Cl)c1ccccc1Cc1ccccc1 | 83.0 | -0.187 | 69.0 | . | -5.3 | -1.1
CCOC(=O)C1C(C(=O)Nc2cccc(C(F)(F)F)c2)C1C(=O)NC(C)C (stereo unspecified) | . | -0.702 | . | -36.4 | -1.5 | -6.0
COc1ccc(CCNC(=O)N2c3ccccc3Sc3ccccc32)cc1 | . | . | . | 22.2 | 68.2* | -8.4
CC(C)Oc1ccc(/C=N/NC(=O)C(CSCc2ccccc2)NC(=O)c2ccc([N+](=O)[O-])cc2)cc1 (stereo unspecified) | 36.0 | . | 71.3 | 43.8 | 34.8 | -0.3
Clc1ccc(Cn2c(-c3cccnc3Cl)nc3ccccc32)cc1 | 71.2 | -0.477 | 73.5 | . | 45.9 | 2.5
O=C(Nc1cccc(Cl)c1)Nc1cc(S(=O)(=O)N2CCCCC2)ccc1Cl | 2.4* | . | 3.9* | . | 32.2 | 5.1
O=C1S/C(=C\c2ccc(O)c([N+](=O)[O-])c2)C(=O)N1Cc1cccc([N+](=O)[O-])c1 | . | . | . | . | -9.3 | 5.5
Cc1csc(N/N=C/c2ccccn2)n1 | . | -0.519 | . | 50.0 | 94.6* | -11.8
c1ccc(C[n+]2cccc3c4ccccc4ccc32)cc1 | 11.9 | . | 9.9 | -76.7 | 97.2* | 3.7
Cc1cc(-n2c(C)cc(C(=O)CN3C(=O)NC4(CCCC4)C3=O)c2C)no1 | 87.2 | 0.173 | 90.7 | . | 5.3 | -1.1
O=C(CSc1nc2scc(-c3ccco3)c2c(=O)n1-c1ccccc1)N1CCOCC1 | 91.8 | . | 100.8 | 23.1 | 2.4 | 3.5
COc1ccc(N(CC(=O)Nc2ccccc2C(=O)NCCc2ccccc2)S(C)(=O)=O)cc1OC | 77.7 | . | 81.3 | 0.0 | 90.0* | -1.4
COc1ccc(CC2(C)OC(c3ccccc3)=NN2C(C)=O)cc1 (stereo unspecified) | 78.5 | -0.415 | 78.9 | 30.6 | 53.4* | 3.2
COc1ccc2c3c(c(=O)oc2c1OCC(=O)O)CCCC3 | 108.7 | . | 95.3 | 35.9 | 61.1* | 4.4
CCN(Cc1ccccc1)C(=O)COC(=O)c1cc(=O)[nH]c2ccccc12 | . | 0.838 | . | -54.5 | 2.9 | -1.7
COc1ccc(CC(=O)O/N=C(\N)Cc2ccc(OC)c(OC)c2)cc1 | 100.1 | . | 94.2 | 17.8 | 91.9* | 2.1
O=C(Cc1nnc(NC(=O)Nc2ccccc2F)s1)NCc1ccccc1 | . | 1.11 | . | . | . | 3.7
SMILES | PTEN del growth | ROMK mod | bCat KO growth | Insulin prom inh | L major viab | p97 ATPase inh
CCN(CC)S(=O)(=O)c1ccc(C)c(NC(=S)Nc2cccc(S(=O)(=O)N3CCCCCC3)c2)c1 | 46.1 | -1.11 | 51.9 | -67.6 | 92.0* | 3.2
O=C(CCc1ccccc1)N/N=C/c1cc(Br)ccc1O | 9.7 | . | 12.8 | . | 98.2* | -2.6
COc1cccc(/C=N/NC(=O)c2cc(C34CC5CC(CC(C5)C3)C4)[nH]n2)c1 | 105.8 | . | 92.6 | -3.9 | 88.9* | 5.4
C=CCn1c(=S)[nH]c2ccccc2c1=O | 97.2 | 0.0068 | 96.7 | -236.4 | -1.7 | 3.9
COc1ccc(/C=N/NC(=O)CSCC(=O)Nc2ccccc2)cc1 | . | . | . | . | . | 3.1
O=C(N/N=C/c1ccc(O)cc1)/C(=C/c1ccccc1)CCO | 95.1 | . | 88.1 | . | -7.5 | 5.0
C=CCNCCCOc1ccc(C)cc1Br | 92.6 | -1.2 | 90.7 | -2.0 | 93.5* | -4.7
CC1=[N+](C)c2c(ccc3cccnc23)C1(C)C | . | 0.35 | . | . | 98.2* | 4.3
COc1cccc(/C=N/NC(=O)c2ccc(=O)n(C)c2)c1OC | 100.5 | . | 95.4 | . | -5.7 | 2.9
Cc1ccc(C2(C(F)(F)F)N=C3Sc4cc(C)ccc4N3C(=O)N2)cc1 (stereo unspecified) | 93.7 | . | 95.8 | 40.5 | 7.0 | 2.0
Cc1ccc(-c2csc3nc[nH]c(=S)c23)cc1 | 64.8 | 10.5* | 67.3 | 6.7 | -6.5 | 2.5
COc1ccc(NC(=S)Nc2ccc3snnc3c2)cc1 | . | . | . | . | 54.2* | -0.5
Cc1ccc(C2(c3ccc(C)cc3)CC2C(=O)Nc2ccc([N+](=O)[O-])cc2O)cc1 (stereo unspecified) | 3.3* | -0.512 | 2.3* | . | 100.1* | 3.6
CSc1nc(N2CCOCC2)c2ccccc2n1 | 91.8 | . | 86.4 | -12.0 | 50.6* | 1.6
Cc1ccc(C)c2c1cc(C)c1nnc(SCC(=O)NCc3ccc4c(c3)OCO4)n12 | 91.3 | -1.68 | 93.1 | -27.8 | 70.3* | -3.8
Cc1nc2cc(F)ccc2n1C1CCN(C(=O)c2c(F)cccc2F)CC1 | . | -0.125 | . | 18.2 | 5.3 | 2.6
O=C(O)/C=C/c1ccc(S(=O)(=O)NCc2cccnc2)cc1 | . | . | . | . | . | 7.0
COC(=O)c1ccccc1NC(=O)CNC(=O)c1ccc(OC)c(OC)c1 | . | -1.86 | . | . | 6.6 | 1.5
Cc1ccc(S(=O)(=O)NC2(C(F)(F)F)C(=O)Nc3c2c(=O)[nH]c(=O)n3-c2ccccc2)cc1 (stereo unspecified) | 98.2 | -0.438 | 102.4 | -55.2 | 72.4* | -3.2
COc1ccc(O)c(C(=O)CC(=O)c2ccccc2C)c1 | . | -0.329 | . | . | 92.0* | -1.0
Cc1[nH]nc(-c2ccc(O)c(C)c2O)c1-c1cnn(-c2ccccc2)c1 | 86.1 | . | 75.6 | -154.6 | 15.9 | 5.7
CCCCCn1c(N2CCC(Cc3ccccc3)CC2)nc2c1c(=O)[nH]c(=O)n2C | . | . | . | . | 98.9* | -9.6
C(=N\NC1=Nc2cccc3cccc1c23)/c1ccccn1 | . | -0.0163 | . | -58.3 | 100.3* | 4.4
O=C(NCCCN1CCOCC1)c1c(O)c2ccccc2[nH]c1=O | 96.8 | . | 92.8 | . | 7.5 | 4.8
CCOC(=O)C1=C(O)C(=O)N(C2CCCCC2)C1 | . | -0.42 | . | . | . | 5.8
Cc1cc(C)c(C)c(OCCCN(C)C)c1 | 96.1 | -0.703 | 91.5 | 28.6 | 1.8 | 3.2

Screening results (PubChem BioAssay)
